A number with no mark means an inactive call. The source made the active and inactive calls. The call rests on the fitted dose curve; in most records, active means well fitted activation curve with a large enough effect; inconclusive means small, poorly fitted or top-dose-only effect; inactive means no such curve, though single readings can be large or run the other way.
Potency means the concentration at half of the fitted maximal effect.

A short description of the experiment: Counterscreen for Identifying a Potential Treatment of Ataxia-Telangiectasia: Hit Validation. On activation: 0% is about no effect. Particulars: cell-free AlphaLISA/AlphaScreen artifact counterscreen, PBS only, no cells; series mostly up to 76.9 µM; activation: at the top concentration. The method, boiled down:
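Without cells, compounds at up to 76.7 uM final were combined with premixed anti-pKAP1/anti-KAP1 AlphaLISA bead reagents, protease inhibitors and lysis buffer; signal read after 6 hr at 25C to flag assay-platform artifacts.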
Background: A counterscreen serves to expose hits that act by an unwanted route or on another target.
Consider `CCOC(=O)NC(C(Cl)(Cl)Cl)S(=O)(=O)c1ccccc1` (stereo unspecified), for which the “activation” value is -9.77%. Turning to `COc1cc(C(=O)NCCC(=O)NCCCN2CCCCC2)cc(OC)c1OC`, the “activation” value is 19.2%. Turning to `CC(=O)c1sc2nc(C)c3c(c2c1N)CCCC3`, the Potency is 46.3 µM (active). In the case of `Cc1ccccc1S(=O)(=O)Oc1ccc2ccc(O)cc2c1`, the “activation” value was -9.84%.

On to `COc1cc(/C=C2\SC(=S)N(C(C(=O)O)c3ccccc3)C2=O)ccc1O` (stereo unspecified), for which the “activation” value was -27.9%.

`CCOc1ccccc1CNC(=O)Cn1c(=O)oc2ccccc21`: the “activation” value is -17.7%. Still for that read-out and setting: the value for `NCC(=O)c1cccc2ccc[n+]([O-])c12` was -3.01%; that for `O=C(/C(=C/c1ccc(Cl)cc1)c1nc2ccccc2[nH]1)c1cccs1` was -3.28%; that for `O=C(NC12CC3CC(CC(C3)C1)C2)c1cccc(OC(F)F)c1` was 4.1%. The same measure, in the same setting: the value for `CN(C)C(=O)CN(C)S(=O)(=O)c1ccc(Cl)cc1` was 9.02%.

For `CCN1C/C(=C/c2sccc2C)c2nc3ccccc3c(C(=O)O)c2C1`, the “activation” value is 0.769%. Consider `COc1ccc(NC(=O)C2CC2)cc1OC1CCCC1`, for which the “activation” value was 8.2%.

For `CC1Cc2ccccc2N1C(=O)CSc1nnnn1-c1ccc2c(c1)OCCO2` (stereo unspecified), the “activation” value is 18.8%. For the compound `COc1ccc(C2c3ccc(O)cc3Oc3ncn(CC(C)C)c(=N)c32)cc1` (stereo unspecified), the “activation” value is -3.76%. Still for that read-out and setting: the value for `O=C(O)c1ccc(C2Nc3ccccc3C(=O)N2Cc2ccccc2)cc1` (stereo unspecified) was 27.8%; that for `Cc1nc(Nc2ccc(Cl)cc2)c2oc3ccccc3c2n1` was 0%; that for `CN(C)c1cc(Nc2ccc(O)cc2)c([N+](=O)[O-])c2nonc12` was 9.23%.

`CS(=O)(=O)c1ccc(-c2csc(-c3cccnc3)n2)cc1`: the “activation” value was 8.27%. On to `COc1ccc(CNC(=O)COc2cccnc2[N+](=O)[O-])cc1OC`, for which the “activation” value is -7.52%. Turning to `O=C(Nc1cccc([N+](=O)[O-])c1)N1CCCc2ccccc21`, the “activation” value was -14.3%. In the case of `COc1ccccc1-n1c(SCC(N)=O)nc2sc3c(c2c1=O)CCC3`, the “activation” value is -8.27%.
